Results taken from the OligoGym collection.

Target: GRIPAP1
Assay: pooled miR-30 sensor sort-seq; sequence = guide strand
Details: shRNA
Further: reference of the scale not given here.

Sequence | sensor-assay potency score (higher = more potent)
TTCCATTGCTAGCTCATCCAGC | -0.174
TTTGTGATCAGCTTCCTTCCGT | 0.395
TTTGCTGAACTCCTTATCCAAG | -1.41
TTGTGATCAGCTTCCTTCCGTT | -0.347
TTCCTGTGCATCTGCACTCTGG | -1.21
TTTCTTTTTCAGTTTCTCGGAG | -0.138
TTGAAGTTCTTCCACTGTCTGC | -0.043
TTCCTTGCTGAACTCGGCCATT | -1.52
TTCTTGAAGTTGTTCCAGCAGT | -0.658
TTGCTGGTTCTCTTGCTCCAGC | -0.982
TTCTTTTTCAGTTTCTCGGAGA | -0.31
TATTTCTTGAAGTTGTTCCAGC | -0.115

Target: GRK1
Assay: as above
Details: shRNA

Sequence | sensor-assay potency score (higher = more potent)
TAGTCCTCGATGTCTTTCCAGA | -1.36
TTGTTCAGCTTCTTGCAGGCAT | 0.349
TTAAACTTCGCCACTATCCCCT | 0.34
